Hits are enriched below; roughly 8% of the tested compounds scored in any of these assays.
KB-V1 cytotox – kills drug-selected multidrug resistant KB-V1 cells; AID 1347076; KB-V1 MDR cells viability, CellTiter-Glo, 72 h; 400,000 tested, 3.4% active; Potency, µM (top dose mostly 46.1 µM), actives largely listed as cytotoxic; also: % is scaled to controls: 0 for no effect and ±100 for the full control effect; nearly all actives have a fitted effect of over 60% in size
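Compound-treated KB-V1 multidrug-resistant cells, 72 h, 37 degrees C; viability by CellTiter-Glo. Fitted qHTS curves give the values.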
MCF10A rerep – DNA re-replication induction in MCF 10a cells; MCF 10A DNA re-replication, Hoechst nuclear intensity, 48 h; Potency, µM (titrated, usually from 46.1 µM), for inactives: at the highest dose activity, positive = re-replication, actives largely listed as activators; 350,000 tested, 2.9% active; AID 624296; also: % of control where 0% means no effect; nearly all actives have a fitted effect of over 50% in size
HT1080-NT tox – kills 2HG-producing HT-1080-NT fibrosarcoma cells. AID 686970. Potency, µM (highest dose often 46.1 µM), inactives show top-dose activity, negative = less viability, actives largely listed as cytotoxic. HT-1080-NT fibrosarcoma viability, CellTiter-Glo ATP luminescence, 48 h. 360,000 tested, 1.6% active;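 also: NT is the 2HG producing partner of a matched IDH1 knockdown line; 0% = DMSO-treated cells and -100% = media-only wells without cells; nearly all actives have a fitted effect of over 55% in size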
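Toxicity toward the 2HG-producing NT line was scored as %Activity, normalised to DMSO and no-cell wells, from CellTiter-Glo luminescence after 48 hours' treatment.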
KB-3-1 tox – kills parental KB-3-1 adenocarcinoma cells. 400,000 tested, 1.4% active. Potency, µM (titrated, usually from 46.1 µM), hits mostly cytotoxic. KB-3-1 viability, CellTiter-Glo ATP luminescence, 72 h. AID 1347075; also: % is scaled to controls: 0 for no effect and ±100 for the full control effect; nearly all actives have a fitted effect of over 60% in size
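Parental KB-3-1 adenocarcinoma cells in phenol-red-free DMEM with 10% FBS were pin-treated with compounds at several concentrations, incubated 72 h at 37 °C, and viability read by CellTiter-Glo luminescence; concentration-effect curves were fitted after normalization.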
HT1080 IDH1KD tx – kills HT-1080 cells with IDH1 knockdown. AID 686971. Potency, µM (highest dose often 46.1 µM), inactives show at the highest dose activity, negative = toxicity, actives largely listed as cytotoxic. 360,000 tested, 2% active. HT-1080 IDH1 knockdown viability, ATP luminescence, 48 h;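 also: 0% = DMSO wells and -100% = cell-free medium wells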
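Cytotoxicity counter-line: IDH1KD HT-1080, 48 h, CellTiter-Glo. Curves classed by r2, magnitude and activity.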
SW480 rereplic – inducers of DNA re-replication in SW480 colon cancer cells; SW480 DNA re-replication, Hoechst DNA content imaging, 48 h; Potency, µM (series often up to 46.1 µM), inactives show at the top dose re-replication activation, hits mostly activators; 340,000 tested, 1.8% active; also: % of control where 0% means no effect; nearly all actives have a fitted effect of over 55% in size
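DNA re-replication was detected as more nuclei of elevated Hoechst intensity after 48 hr exposure to compound (23 nL pinned per well of 250 cells).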
* = called active by the depositor; i = inactive; u = inconclusive; x = no result given. Calls follow the shape of the dose curve; as a rule, active = well fitted curve in the direction sought with a large enough effect; inconclusive = small, poorly fitted or top-dose-only effect, or another doubt; inactive = no such curve, though single readings can be large; an effect the other way counts as inactive or inconclusive. Potency is read from the fitted curve at half-maximal effect.

SMILES	KB-V1 cytotox	MCF10A rerep	HT1080-NT tox	KB-3-1 tox	HT1080 IDH1KD tx	SW480 rereplic
CN1C(=O)C(O)(CC(=O)c2ccccc2O)c2cc(Br)ccc21 (configuration not stated)	u	u	16.4µM*	u	0.0%	u
CC1CCCN(c2nc3c(c(=O)n(C)c(=O)n3C)n2CCSc2nc3ccccc3s2)C1 (configuration not stated)	10.3µM*	u	-3.6%	u	-10.2%	-16.4%
Cc1ccc(N(NC(=O)C(O)(c2ccccc2)c2ccccc2)C(=O)CCl)cc1	u	23.1µM*	5.17µM*	u	5.8µM*	18.4µM*
C=C(C)COc1ccc(-c2ncnc(C(F)(F)F)c2-c2ccc(OC)cc2)c(O)c1	u	u	-17.8%	u	-15.5%	u
CCN1CCOC(CC(=O)Nc2cccc([N+](=O)[O-])c2)C1=O (configuration not stated)	i	20.6µM*	11.3%	i	2.2%	109.1%
O=C(NCc1ccc2c(c1)OCO2)c1ccc2c(c1)OCCO2	u	2.3%	-3.2%	i	0.0%	-2.9%
C=C1CC(C(=O)N/N=C/c2ccc(O)cc2)C1	i	-4.2%	16.0%	i	16.5%	16.4µM*
CCOC(=O)C1CCN(C(=O)COC(=O)c2c(C)c(CC)nc3ccccc23)CC1	u	9.0%	0.4%	i	6.0%	-6.0%
CC(C)(C)OC(=O)CC1(C#N)c2ccccc2C(Br)=CN1C(=O)c1ccccc1 (configuration not stated)	i	u	-23.9%	i	u	2.6%
O=[N+]([O-])c1ccc(Oc2cccnc2)c([N+](=O)[O-])c1	i	5.8µM*	u	u	u	u
CCCC1=Nc2cc(C(=O)NCCc3ccc(OC)cc3OC)ccc2Sc2ccccc21	i	x	x	u	x	x
Cc1ccc(NS(=O)(=O)c2cc(C(=O)NCCSC3CCCCC3)ccc2C)cc1	u	u	u	u	u	11.6%
O=C(Nc1cccc(Cl)c1)c1nc[nH]c1C(=O)Nc1ccccc1F	i	x	17.2%	u	12.0%	x
CCn1nc(NS(=O)(=O)c2ccc([N+](=O)[O-])cc2)c2cc3ccc(C)cc3nc21	i	-0.9%	-8.5%	i	-1.1%	-4.0%
CCS(=O)(=O)c1c([N+](=O)[O-])ncn1C	i	11.6µM*	u	i	u	u
COc1ccc(OC)c(CN2CCN(CCc3ccccc3)C(CCO)C2)c1 (configuration not stated)	i	1.3%	6.3%	i	-0.1%	-12.8%
CCOC(=O)c1cnc2ccc(OCC)cc2c1N1CCN(c2cccc(Cl)c2)CC1	i	x	x	u	x	x
Cc1ccc(NC2=C(N3CCOCC3)C(=O)c3ccccc3C2=O)cc1	u	0.6%	u	i	u	1.2%
COc1c(/C=N/Nc2ccc([N+](=O)[O-])cc2[N+](=O)[O-])c(C)nn1-c1ccccc1	i	8.6%	9.8%	i	7.9%	-10.6%
O=C(CSc1nnc(-c2ccccn2)n1Cc1ccco1)c1ccc(Cl)cc1	9.2µM*	1.7%	-0.4%	i	-11.1%	5.2%
Cn1c2c(c(=O)n(C)c1=O)C(C(F)(F)F)(C(F)(F)F)N=C(c1ccc(Cl)cc1)N2	2.31µM*	u	u	2.31µM*	7.31µM*	13.4%
CSc1ccc(CN2C(=O)C(C)Sc3ccc(C(C)=O)cc32)cc1 (configuration not stated)	i	x	u	i	u	x
CCN(C(=O)COC(=O)CCc1ccccc1OC)c1c(N)n(Cc2ccccc2)c(=O)[nH]c1=O	i	-0.7%	-0.8%	i	-0.3%	-2.2%

Source: PubChem
